Source: PubChem (The Scripps Research Institute Molecular Screening Center)
In the library only some 3.4% were active in any assay of this set; here they are far more common.
GPR151 activ: activates the human receptor GPR151. Q8TDV0. actives 1% (n = 650,000). PathHunter beta-arrestin GPR151 cells, luminescence. activation, % at 11.2 µM; in the data active = activation above about 4.9%
FBW7 activator: human FBW7 E3 ligase activation, primary screen; AlphaScreen FBW7–phospho-cyclin E peptide binding, activator screen; normalized activity (activation), % at 26.1 µM; actives 0.13% (n = 650,000); in the data active = normalized activity above about 1.9%;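 note: purified mutant Fbw7 with reduced substrate affinity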
Target sequence (Q969H0 whole entry, looked up): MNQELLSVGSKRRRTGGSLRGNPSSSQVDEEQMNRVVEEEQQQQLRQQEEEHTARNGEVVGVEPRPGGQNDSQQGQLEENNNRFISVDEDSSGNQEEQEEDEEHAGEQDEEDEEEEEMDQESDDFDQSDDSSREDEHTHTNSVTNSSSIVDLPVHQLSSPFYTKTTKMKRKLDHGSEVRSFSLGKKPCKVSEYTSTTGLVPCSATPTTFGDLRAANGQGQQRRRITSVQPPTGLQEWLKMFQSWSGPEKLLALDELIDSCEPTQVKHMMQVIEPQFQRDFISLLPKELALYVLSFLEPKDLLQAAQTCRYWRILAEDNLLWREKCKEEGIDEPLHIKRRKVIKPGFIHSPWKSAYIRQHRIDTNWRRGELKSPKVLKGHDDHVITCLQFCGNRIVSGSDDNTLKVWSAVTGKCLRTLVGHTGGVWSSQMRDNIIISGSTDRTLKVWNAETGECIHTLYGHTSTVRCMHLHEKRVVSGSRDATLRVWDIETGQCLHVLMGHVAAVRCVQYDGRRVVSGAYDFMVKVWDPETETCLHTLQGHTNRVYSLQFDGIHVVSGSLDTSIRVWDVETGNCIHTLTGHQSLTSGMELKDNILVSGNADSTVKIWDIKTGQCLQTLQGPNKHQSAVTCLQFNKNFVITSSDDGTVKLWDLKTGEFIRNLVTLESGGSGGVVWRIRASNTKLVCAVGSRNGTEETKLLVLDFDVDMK
TEAD-YAP block: TEAD-YAP interaction inhibition; AID 1259422; actives 1.4% (n = 640,000); inhibition, % at 9.12 µM; HEK-TIYL cells, TEAD-Gal4/YAP UAS-luciferase luminescence; in the data active = inhibition above about 32%
MITF primary: human MITF inhibition, primary screen; O75030; AlphaScreen MITF homodimerization, bead proximity signal; inhibition, % at 2.6 µM; actives 0.91% (n = 650,000); in the data active = inhibition above about 50%
A number is an active result; - = inactive; . = no result shown.

SMILES	GPR151 activ	FBW7 activator	TEAD-YAP block	MITF primary
CSc1ccc(Cl)c(C(=O)Nc2ccc(Br)cn2)c1	-	-	35	-
COc1ccc(S(=O)(=O)N2CCN(c3cc(-n4cccn4)ncn3)CC2)cc1C	-	-	33.1	-
CCOc1ccc(C(=O)N2CCN(c3oc(-c4ccc(Cl)cc4)nc3C#N)CC2)cc1	-	-	-	-
Cc1ccc(-c2nc3cc(N)ccc3o2)cc1Cl	-	-	-	-
Cc1ccc(NC(=O)c2cnn3c(C(F)(F)F)cc(-c4ccco4)nc23)cc1	-	-	-	-
N.N.N.N.N.N.N.N.N.N.N.N.N.N.O.O.[Cl-].[Cl-].[Cl-].[Cl-].[Cl-].[Cl-].[Ru+2].[Ru+2].[Ru+2]	-	-	41	-
CCOCCOC(=O)c1ccc(NC(=O)c2ccc(C(C)(C)C)cc2)cc1	-	-	69	-
Cc1cc(=O)oc2c1ccc1oc(C(=O)c3ccc(Cl)cc3)c(-c3ccccc3)c12	-	-	63.2	-
c1ccc(-n2cnc3c(NCCN4CCOCC4)nc(Nc4cccnc4)nc32)cc1	-	-	34	-
COC(=O)c1cccc2c1NC(c1ccc(Br)cc1)C1CC=CC21 (stereo not drawn)	-	-	-	-
O=C1N=C(N2CCOCC2)S/C1=C/C=C/c1ccccc1	-	-	45	-
COCCCNS(=O)(=O)c1ccc(OC)c(I)c1	-	-	-	-
COc1ccc(CCNc2nc(N3CCN(c4ccccn4)CC3)nc3c2ncn3-c2ccsc2)cc1	-	-	-	-
COc1ccc(N(CC(=O)Nc2ccccc2Br)S(=O)(=O)c2ccc(C)cc2)cc1OC	-	-	-	-
O=C(O)CCC/C=C\C[C@H]1[C@@H](/C=C/[C@@H](O)CCc2ccccc2)[C@H](O)C[C@H]1O	-	.	.	-
CC1(C)CC(=O)c2cc(OCC(=O)NCCc3ccc(Cl)cc3)ccc2O1	-	-	-	-
CCOC(=O)c1c(C)c(C(=O)NCCCOC)c(C)n1C	-	-	-	-
Cc1cnc(N2CCN(c3ccccn3)CC2)nc1Nc1ccccc1	-	-	-	-
CN(C)CCNC(=O)Nc1ccccc1	-	-	-	-
COc1ccc(-c2nc(NCCCN3CCCC3=O)c3ncn(C(C)C)c3n2)cn1	-	-	-	-
COC(=O)c1ccc2c(=O)n(Cc3ccc4c(c3)OCO4)c(SCC(=O)Nc3ccc(OC)cc3OC)nc2c1	-	-	-	-
CCc1ccc(OCC(=O)Nc2nccs2)c(Br)c1	-	-	95	-
CC(=O)N1CCC(N(C(=O)CCC(=O)O)C2CC2)CC1	-	4.6	-	-
c1ccc(-c2cnc(N3CCC4(CC3)OCCO4)nc2)cc1	-	-	70.4	-
Oc1c(CN2CCOCC2)cc(Cl)c2cccnc12	-	-	50	64
SMILES	GPR151 activ	FBW7 activator	TEAD-YAP block	MITF primary
COc1ccc(-n2cc(-c3ccccc3)c3c(SCc4cccc(C)c4)ncnc32)cc1	-	-	-	-
COc1ccc(-c2cc(C(F)(F)F)nc(S(=O)(=O)CCC(=O)NC(C)C)n2)cc1	-	-	-	-
COc1ccc(NC(=O)c2ccc(S(=O)(=O)N3CCc4ccccc43)cc2)c2ccccc12	-	-	60	-
C=C(C)CNc1nc2nonc2nc1NC1CC1	-	-	-	-
CCN(CC)c1ccc2cc(C=O)c(=O)oc2c1	-	-	-	-
Cc1cccc(NC(=O)CSc2nc(=O)n(CC3CCCO3)c3c2CCC3)c1 (stereo not drawn)	-	-	-	-
O=C(NC1CCCc2ccccc21)C1CCN(c2nnc(N3CCCC3=O)s2)CC1 (stereo not drawn)	-	-	-	-
Fc1ccc(CN2CCC(N3CCN(Cc4ccccc4)CC3)CC2)cc1	-	-	-	-
Cc1cc(C2C(=O)c3ccccc3C2=O)nc2ccccc12	-	-	49	-
CC[N+](CC)=c1ccc2nc3c(cc(N)c4ccccc43)oc-2c1	-	-	33	-
N#Cc1cccc(S(=O)(=O)Nc2ccccc2F)c1	-	-	-	-
CCCCCOc1ccc(NC(=O)c2c(-c3ccccc3Cl)noc2C)cc1	-	-	-	-
COc1cc2c(cc1NC(=O)c1ccccc1Cl)oc1ccccc12	-	-	-	-
O=C1CCCN1CCCNc1nc(Nc2ccncn2)nc2c1ncn2-c1ccccc1	-	-	38	-
Cc1cc(C)c(S(=O)(=O)Oc2ccccn2)c(C)c1	-	-	-	-
CCC(=O)Nc1nnc(SCC(=O)c2ccc(Cl)cc2)s1	-	-	-	-
CCOc1ccc(C(=O)Nc2ccc(OCC(=O)O)cc2)cc1	-	-	48	-
CCc1ccc(CN2CCN(C(=O)c3ccc(F)cc3)CC2)cc1	-	-	37	-
Cc1c(Cc2ccccc2)c(N2CCN(Cc3ccccc3)CC2)n2c(nc3ccccc32)c1C#N	-	2.0	-	-
O=C(O)c1ccc2c(c1)C1C=CCC1C(c1ccc([N+](=O)[O-])cc1)N2 (stereo not drawn)	-	-	-	84
COc1ccc(/C=C/c2nc3ccccc3c(=O)o2)cc1	-	-	75.2	-
CCOc1ccc(/C=N/NC(=O)c2cccs2)cc1	-	-	-	-
CCCNc1nc(Nc2ccncc2)nc2c1ncn2-c1ccccc1	-	-	43	-
Cc1ncc(-c2ccncc2)c(C2CCCN(Cc3ccncc3)C2)n1 (stereo not drawn)	-	-	-	-
CC(C)CC(=O)NC(c1ccc2c(c1)OCO2)c1ccc2cccnc2c1O (stereo not drawn)	-	-	84	-
SMILES	GPR151 activ	FBW7 activator	TEAD-YAP block	MITF primary
CC(=O)c1cccc(NC(=O)CN(c2cccc([N+](=O)[O-])c2)S(=O)(=O)c2ccccc2)c1	-	-	-	-
COc1ccc(/C=C(/NC(=O)c2ccc(Br)cc2)C(=O)NC(C)C(=O)O)cc1 (stereo not drawn)	-	-	-	-
c1ccc2c(c1)CCN(c1nc(NCCN3CCOCC3)c3ncn(-c4ccsc4)c3n1)C2	-	-	-	-
COc1cccc2sc(Nc3nnc(-c4ccccc4)o3)nc12	-	-	-	-
Cc1cccc(NC(=S)N(C)N)c1C	-	-	-	-
CC1=NN(c2cccc(C(=O)O)c2)C(=O)/C1=C\c1cc2c(cc1Cl)OCO2	-	-	-	61.5
CC(=O)c1cccc(-c2cnn3c(N4CCN(c5ccccn5)CC4)ccnc23)c1	-	1.9	-	-
O=C(CSc1nnc(Nc2ccccc2)s1)N1CCCCC1	-	-	-	-
Cc1cc(Nc2ccccc2)nc(N2CCN(C(=O)C(C)(C)C)CC2)n1	-	-	32	-
O=C(NCc1cccnc1)c1ccc(C#Cc2ccccc2)o1	-	-	99	-
Cc1ccc(CCC(=O)N2CCC3(CC2)CC3C(=O)NCc2cccc(C)n2)cc1 (stereo not drawn)	-	-	-	-
Cc1nn(C)c(C)c1-c1nc(NCCCN2CCCC2=O)c2ncn(-c3ccsc3)c2n1	-	-	56	-
C=C(C)CNC(=O)c1ccc(OC2CCN(Cc3ccccn3)CC2)cc1	-	-	-	-
